Measured values: PubChem BioAssay
“And” between values parts separate entries of the source, which are not always exact repeats. Equal entries are not always repeated. Where a structure was tested more than once in an assay, its records may differ in their call. The source made the active and inactive calls. Rule as the data show it: active = fold change permeability below about 0.7 or above about 1.3; inactive = in between.

Assay: modulators of brain endothelial barrier permeability, primary screen, cell-based, FITC-avidin fluorescence, HTS (AID 1963498); also: test concentration not given here
Conditions: actives lie on both sides

| SMILES | fold change permeability |
| --- | --- |
| CCCCOc1cc(CC2CNC(=O)N2)ccc1OC (centres undefined) | 0.8 (inactive) |
| O=c1c2ccccc2[nH]c(=S)n1CCN1CCC(=C(c2ccc(F)cc2)c2ccc(F)cc2)CC1 | 1.6 (active) |
| CC/C(=N\NC(=O)c1ccnc(NCCCN2CCOCC2)c1)c1ccc(Cl)cc1O | 0.8 (inactive) |
| C[C@@H](N)C1CCC(C(=O)Nc2ccncc2)CC1 (some centres undefined) | 1.2 (inactive) |
| O=C1CCc2cc(OCCCCc3nnnn3C3CCCCC3)ccc2N1 | 0.9 (inactive) |
| Nc1nc2[nH]c(=O)cnc2c(=O)[nH]1 | 1.4 (active) |
| O=C(OC1C[C@@H]2CC3C[C@H](C1)N2CC3=O)c1c[nH]c2ccccc12 (some centres undefined) | 0.8 (inactive) |
| CCOC(=O)C1=C[C@@H](OC(CC)CC)[C@H](NC(C)=O)[C@@H](N)C1 | 0.8 (inactive) |
| Cc1ccccc1C(OCCN(C)C)c1ccccc1 (centres undefined) | 1 (inactive) |
| Cc1ccc(C(=O)Nc2ccc(S(=O)(=O)O)c3cc(S(=O)(=O)O)cc(S(=O)(=O)O)c23)cc1NC(=O)c1cccc(NC(=O)Nc2cccc(C(=O)Nc3cc(C(=O)Nc4ccc(S(=O)(=O)O)c5cc(S(=O)(=O)O)cc(S(=O)(=O)O)c45)ccc3C)c2)c1 | 1.3 (active) |
| N#Cc1cc([N+](=O)[O-])c2sc(C(N)=O)[n+]([O-])c2c1 | 1.3 (active) |
| O[Si](CCCN1CCCCC1)(c1ccc(F)cc1)C1CCCCC1 (centres undefined) | 1.4 (active) |
| CC1=C(C(=O)Nc2ccc3[nH]ncc3c2)C(c2ccc(F)cc2)NC(=O)N1 (centres undefined) | 1.2 (inactive) |
| C[C@@H](CN1CCC(Cc2ccccc2)CC1)[C@@H](O)c1ccc(O)cc1 | 1.3 (active) |
| O=c1[nH]c(=O)c2nc3ccccc3nc2[nH]1 | 1.3 (active) |
| O=C(NCCc1nccs1)c1cnc2c(SSc3cccc4cc(C(=O)NCCc5nccs5)cnc34)cccc2c1 | 0.7 (active) |
| C[C@]12CCC(=O)C=C1C=C[C@@H]1[C@@H]2CC[C@@]2(C)[C@H]1CC[C@@]21CCC(=O)O1 | 1.1 (inactive) |
| O=C(C1CCCCC1)N1CC(=O)N2CCc3ccccc3C2C1 (centres undefined) | 1.2 (inactive) |
| CC(C)NNC(=O)c1ccncc1 | 0.6 (active) |
| CC(C)(Oc1ccc(CCNC(=O)c2ccc(Cl)cc2)cc1)C(=O)O | 0.9 (inactive) |

| SMILES | fold change permeability |
| --- | --- |
| COc1ccccc1-c1cc(Nc2cccc(CS(N)(=O)=O)c2)ncn1 | 0.9 (inactive) |
| Cc1ccc(S(=O)(=O)N[C@@H](Cc2ccccc2)C(=O)CCl)cc1 | 1.8 (active) |
| NC(=O)c1ccc(OCCCN2C[C@H]3CCC[C@H]3C2)cc1 | 0.8 (inactive) |
| O=[N+]([O-])c1ccc(CNc2nc(NCc3cccc(C(F)(F)F)c3)nc3nc[nH]c23)cc1 | 1.3 (active) |
| Cc1cccc(C2CN(C)CCc3c2cc(O)c(O)c3Cl)c1 (centres undefined) | 0.7 (active) |
| CC(C)CN(C[C@@H](O)[C@H](Cc1ccccc1)NC(=O)O[C@H]1CO[C@H]2OCC[C@H]21)S(=O)(=O)c1ccc(N)cc1 | 1.4 (active) |
| CSc1ccc2c(c1)C(N1CCN(C)CC1)Cc1ccccc1S2 (centres undefined) | 0.9 (inactive) |
| C=Cc1c(C)c2cc3[nH]c(cc4nc(cc5nc(cc1[nH]2)C(C)=C5CCC(=O)O)C(CCC(=O)O)=C4C)c(C)c3C=C | 1 (inactive) |
| NOCC(=O)O | 0.9 (inactive) |
| O=C1NC(=O)C(c2ccccc2)(c2ccccc2)N1 | 1.3 (active) and 1.1 (inactive) |
| O=c1[nH]c2ccccc2c2ccccc12 | 1 (inactive) |
| COc1ccc(C2CNC(=O)C2)cc1OC1CCCC1 (centres undefined) | 1.1 (inactive) |
| COc1ccc(Br)cc1S(=O)(=O)NC(=O)/C=C/c1ccccc1Cc1ccc2ccccc2c1 | 1.1 (inactive) |
| Cc1ccc(C(=O)Nc2cnc(N3CCC(C(N)=O)(N4CCCCC4)CC3)c(C(=O)O)c2)cc1 | 1 (inactive) |
| OC[C@H]1NC[C@@H](O)[C@@H]1O | 1 (inactive) |
| O=C(Nc1cccc(C(=O)Nc2ccc(S(=O)(=O)O)c3cc(S(=O)(=O)O)cc(S(=O)(=O)O)c23)c1)Nc1cccc(C(=O)Nc2ccc(S(=O)(=O)O)c3cc(S(=O)(=O)O)cc(S(=O)(=O)O)c23)c1 | 0.9 (inactive) |
| O=c1ccn([C@@H]2O[C@H](COP(=O)(O)OP(=O)(O)O)[C@@H](O)[C@H]2O)c(=O)[nH]1 | 0.8 (inactive) |
| CCO/C([O-])=N/c1c[n+](N2CCOCC2)no1 | 0.8 (inactive) |
| C=CCN1CCc2c(cc(O)c(O)c2Cl)C(c2ccccc2)C1 (centres undefined) | 1 (inactive) |
